Values without a mark were called inactive. For some assays here: Potency and affinity values are given separately. Active and inactive are the calls of the source. Unless noted, how the calls were made is not given here.

Assay [1] is described as follows: antimalarial activity against Dd2 strain (AID 2302;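 active means growth inhibition above 50% at the single 2 µM test dose, taken to imply half-maximal potency below 2 µM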;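 further: 0% = DMSO untreated growth and 100% = chloroquine plus artemisinin killed control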). Particulars: P. falciparum Dd2 in RBCs, LDH growth readout, 72 h; at 2 µM; hits give high values.
Assay [2] in a line: HepG2 cytotoxicity, primary screen, cytotoxicity control for P. falciparum antimalarial project, cell-based, ATP luminescence (AID 2303;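 active means inhibition above 50%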;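 further: 0% = DMSO wells and 100% = digitonin-killed cells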). As to conditions: HepG2 viability, 24-48 h, at 10 µM, hits give high values.
The target of assay [3] is L-lactate dehydrogenase (Plasmodium falciparum (isolate CDC / Honduras)) (UniProt Q27743). Description: PfLDH activity inhibition – cell lysate, 3D7 strain, counter-screen for P. falciparum growth inhibition project (AID 2304).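 Further: 0% = vehicle and 100% = reference inhibitor.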 As to conditions: P. falciparum 3D7 crude extract, LDH APAD/NBT absorbance; at 2 µM; hits give high values. A general note: A counterscreen serves to expose hits that act by an unwanted route or on another target.
L-lactate dehydrogenase (Plasmodium falciparum (isolate CDC / Honduras)), sequence (Q27743 whole entry, looked up): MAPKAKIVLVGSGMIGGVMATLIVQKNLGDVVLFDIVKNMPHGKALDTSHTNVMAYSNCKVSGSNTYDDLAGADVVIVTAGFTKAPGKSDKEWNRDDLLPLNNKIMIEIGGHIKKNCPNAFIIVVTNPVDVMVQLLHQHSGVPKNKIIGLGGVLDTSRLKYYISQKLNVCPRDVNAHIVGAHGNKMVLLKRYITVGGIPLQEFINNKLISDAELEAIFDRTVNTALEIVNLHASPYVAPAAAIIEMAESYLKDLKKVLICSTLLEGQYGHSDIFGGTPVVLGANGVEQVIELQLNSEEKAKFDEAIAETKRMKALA

Assay [4] in a line: inhibition of 3D7 malaria parasite growth – strain 3D7 (AID 2306).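 Further: 0% = DMSO wells and 100% = chloroquine plus artemisinin control wells.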 As to conditions: P. falciparum 3D7 erythrocytic growth, LDH absorbance, 72 h; at 2 µM; hits give high values.
In assay [5] the target is Calcium-dependent protein kinase 1 (Plasmodium falciparum (isolate 3D7)) (UniProt P62344). Put plainly: PfCDPK1 kinase inhibitors, biochemical, TCAMS library (AID 1159585; cut-off not given, nearly all actives have IC50 up to about 0.98 µM;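 further: inhibitors leave more ATP so luminescence rises with inhibition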). Particulars: recombinant PfCDPK1, Kinase-Glo ATP depletion luminescence.
Calcium-dependent protein kinase 1 (Plasmodium falciparum (isolate 3D7)), sequence (P62344 whole entry, looked up): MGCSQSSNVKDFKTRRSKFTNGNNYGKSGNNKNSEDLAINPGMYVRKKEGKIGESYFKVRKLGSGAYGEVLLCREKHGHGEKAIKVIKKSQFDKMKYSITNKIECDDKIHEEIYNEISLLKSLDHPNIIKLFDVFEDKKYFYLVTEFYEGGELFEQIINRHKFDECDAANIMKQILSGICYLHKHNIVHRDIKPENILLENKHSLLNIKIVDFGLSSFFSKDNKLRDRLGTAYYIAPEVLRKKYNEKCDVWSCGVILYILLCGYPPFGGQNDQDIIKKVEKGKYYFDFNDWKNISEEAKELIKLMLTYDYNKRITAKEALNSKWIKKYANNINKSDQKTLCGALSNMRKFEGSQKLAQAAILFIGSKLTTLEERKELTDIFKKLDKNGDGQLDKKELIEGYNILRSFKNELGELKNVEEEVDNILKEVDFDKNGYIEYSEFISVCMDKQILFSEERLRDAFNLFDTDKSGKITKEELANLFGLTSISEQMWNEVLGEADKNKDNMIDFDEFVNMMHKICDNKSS
Assay [6] addresses Plasmodium falciparum protein kinase 6 (PK6, PF3D7_1337100) (UniProt Q8IDW1). Put plainly: PfPK6 kinase inhibitors, biochemical, TCAMS library (AID 1159586). As to conditions: recombinant PfPK6, Kinase-Glo ATP depletion luminescence. A general note: Kinase-Glo measures the ATP left after a reaction by luminescence.
Assay [7] addresses Protein kinase 7 (PK7), Plasmodium falciparum 3D7 (PF3D7_0213400) (UniProt Q7YTF7). Put plainly: inhibition of Plasmodium PK7 catalytic activity – biochemical, TCAMS antimalarial set, Kinase-Glo luminescence (AID 1159587). As to conditions: recombinant PfPK7, Kinase-Glo ATP depletion luminescence.
Assay [8] deals with Calcium-dependent protein kinase 4 (Plasmodium falciparum (isolate 3D7)) (UniProt Q8IBS5). Put plainly: PfCDPK4 kinase inhibitors, biochemical, TCAMS library (AID 1159588; cut-off not given, nearly all actives have IC50 up to about 0.91 µM). Particulars: recombinant PfCDPK4, Kinase-Glo ATP depletion luminescence.
Calcium-dependent protein kinase 4 (Plasmodium falciparum (isolate 3D7)), sequence (Q8IBS5 whole entry, looked up): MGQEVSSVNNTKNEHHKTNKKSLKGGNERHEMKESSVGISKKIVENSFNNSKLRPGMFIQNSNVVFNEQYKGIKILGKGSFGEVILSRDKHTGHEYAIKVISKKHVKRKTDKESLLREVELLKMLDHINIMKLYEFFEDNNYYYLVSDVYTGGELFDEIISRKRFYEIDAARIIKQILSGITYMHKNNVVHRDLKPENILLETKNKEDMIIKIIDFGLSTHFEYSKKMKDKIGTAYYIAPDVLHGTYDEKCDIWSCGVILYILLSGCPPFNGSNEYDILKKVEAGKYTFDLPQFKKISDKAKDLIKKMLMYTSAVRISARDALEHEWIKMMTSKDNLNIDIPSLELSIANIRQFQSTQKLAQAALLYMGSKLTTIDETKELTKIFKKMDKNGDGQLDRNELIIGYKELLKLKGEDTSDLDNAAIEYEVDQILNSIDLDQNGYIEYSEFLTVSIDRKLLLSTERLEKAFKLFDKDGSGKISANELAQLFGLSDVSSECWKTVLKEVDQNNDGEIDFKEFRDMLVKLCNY

Protein kinase 7 (PK7), Plasmodium falciparum 3D7 (PF3D7_0213400), sequence (Q7YTF7 1-343): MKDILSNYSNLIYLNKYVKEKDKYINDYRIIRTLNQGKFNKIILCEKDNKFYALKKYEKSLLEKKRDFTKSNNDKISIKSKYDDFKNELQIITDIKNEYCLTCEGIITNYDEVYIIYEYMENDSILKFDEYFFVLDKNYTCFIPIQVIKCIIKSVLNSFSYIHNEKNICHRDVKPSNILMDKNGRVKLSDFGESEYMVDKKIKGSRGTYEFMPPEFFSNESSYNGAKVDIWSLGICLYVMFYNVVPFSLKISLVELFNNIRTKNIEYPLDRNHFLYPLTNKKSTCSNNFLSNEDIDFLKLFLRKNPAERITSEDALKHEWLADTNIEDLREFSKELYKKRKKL
Plasmodium falciparum protein kinase 6 (PK6, PF3D7_1337100), sequence (Q8IDW1 1-305): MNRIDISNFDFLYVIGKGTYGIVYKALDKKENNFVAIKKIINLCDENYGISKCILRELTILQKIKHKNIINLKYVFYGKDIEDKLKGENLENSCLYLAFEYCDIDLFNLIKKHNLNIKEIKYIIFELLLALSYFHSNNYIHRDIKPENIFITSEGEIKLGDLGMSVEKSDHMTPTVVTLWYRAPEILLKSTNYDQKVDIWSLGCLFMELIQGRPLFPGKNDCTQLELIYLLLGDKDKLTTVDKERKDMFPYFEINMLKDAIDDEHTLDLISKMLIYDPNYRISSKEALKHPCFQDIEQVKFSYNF

In general, inhibition refers to the drop in the measured response relative to a control, in per cent. With `O=S(=O)(NCCN1CCCC1)c1ccc(-c2ccc(CNCc3ccc(F)cc3)cc2)cc1F`, the figures for the growth inhibition in assay [1] and in assay [4] were 21% and 82% (active), respectively. Besides, the figures for the inhibition in assay [2] and in assay [3] were 40% and 2%, respectively. For the same molecule, the outcome in assay [5], in assay [6], in assay [7] and in assay [8] was inactive.

`CCNC[C@@H](O)[C@H](Cc1ccccc1)NC(=O)c1cc2c3c(c1)c(CC)cn3CCS(=O)(=O)N2C`: the growth inhibition in assay [1] is 65% (active); in assay [4], 99% (active). Moreover, the inhibition was 0% in assay [2] and -4% in assay [3]. Moreover, the outcome in assay [5], in assay [6], in assay [7] and in assay [8] was inactive.

Regarding `COc1ccc2nccc([C@@H](O)CN3CCC(NC(=O)/C=C/c4ccc5cc(C)[nH]c5c4)CC3)c2c1`, the values for the growth inhibition in assay [1] and in assay [4] were 93% (active) and 97% (active), respectively. The inhibition is 7% in assay [2] and -6% in assay [3]. Also, the outcome in assay [5], in assay [6], in assay [7] and in assay [8] was inactive.

`COc1ccc(-c2ccc(NC(=O)c3cccc(Cl)c3)cc2)cc1CN(C)CCO`: the growth inhibition in assay [1] is 52% (active); in assay [4], 89% (active). Besides, the inhibition in assay [2] is 39%; in assay [3] it was -4%. Moreover, the outcome in assay [5], in assay [6], in assay [7] and in assay [8] was inactive.

As to `O=C(/C=C/c1ccc(Cl)c(Cl)c1)NCCCCCN1CCN(C(=O)Nc2cccc(F)c2)CC1`, the growth inhibition in assay [1] was 1%; in assay [4], 91% (active). In addition, the inhibition in assay [2] is 12%; in assay [3], -1%. Also, the result in assay [5], in assay [6], in assay [7] and in assay [8] was inactive.

`Cc1ccc(CCOCCCCCNCC(O)c2cc(Cl)c(N)c(Cl)c2)cc1` (configuration not stated): the growth inhibition in assay [1] was 98% (active); in assay [4], 99% (active). In addition, the figures for the inhibition in assay [2] and in assay [3] were 10% and -1%, respectively. In addition, the result in assay [5], in assay [6], in assay [7] and in assay [8] was inactive.

Regarding `COc1ccc(N2CCN(CCCCNC(=O)c3ccc(NC(=O)c4cc(C(F)(F)F)cc(C(F)(F)F)c4)cc3)CC2)c(OC)c1`, the growth inhibition in assay [1] is 99% (active); in assay [4], 100% (active). Also, the inhibition was 30% in assay [2] and 2% in assay [3]. The result in assay [5], in assay [6], in assay [7] and in assay [8] was inactive.

`c1cncc(CCNCc2ccc(-c3cccc(-c4nc5ccccc5[nH]4)c3)cc2)c1`: the growth inhibition was 99% (active) in assay [1] and 102% (active) in assay [4]. For the same molecule, the inhibition is 39% in assay [2] and -2% in assay [3]. Further, the result in assay [5], in assay [6], in assay [7] and in assay [8] was inactive.

On to `N#Cc1ccc(NC(=O)Nc2ccc(OC(F)(F)F)cc2)cc1`, for which the growth inhibition was 91% (active) in assay [1] and 98% (active) in assay [4]. Further, the inhibition in assay [2] is 43%; in assay [3], 0%. Further, the result in assay [5], in assay [6], in assay [7] and in assay [8] was inactive.

For `Cc1cc(=O)c(-c2ccc(OCCSc3ccc(C(F)(F)F)cn3)cc2)c(C)[nH]1`, the growth inhibition in assay [1] is 96% (active); in assay [4] it was 97% (active). Moreover, the inhibition in assay [2] is 2%; in assay [3], 7%. The result in assay [5], in assay [6], in assay [7] and in assay [8] was inactive.

Regarding `CCn1c(C)cc(C=C2SC(=Nc3ccccc3)NC2=O)c1C`, the growth inhibition in assay [1] is 87% (active); in assay [4], 90% (active). For the same molecule, the inhibition in assay [2] was 27%; in assay [3], 3%. Besides, the result in assay [5], in assay [6], in assay [7] and in assay [8] was inactive.

Take `CCOC(=O)CNCC(=O)c1ccc(OCc2ccccc2)cc1`: the results for the growth inhibition in assay [1] and in assay [4] were 43% and 95% (active), respectively. The inhibition in assay [2] is 4%; in assay [3], -3%. Also, the result in assay [5], in assay [6], in assay [7] and in assay [8] was inactive.

For the molecule `Cc1ccc(CNC(=O)[C@H](Cc2ccccc2)Nc2cc(C)nc(Nc3ccccc3)n2)cc1`, the growth inhibition in assay [1] was 91% (active); in assay [4] it was 101% (active). Also, the values for the inhibition in assay [2] and in assay [3] were 16% and 1%, respectively. Further, the outcome in assay [5], in assay [6], in assay [7] and in assay [8] was inactive.

As to `CC(C)C[C@H](NC(=O)c1ccc(OCCN2CCOCC2)cc1)C(=O)N[C@H](/C=N/NC(=O)OC(C)(C)C)CCc1ccccc1`, the results for the growth inhibition in assay [1] and in assay [4] were 87% (active) and 96% (active), respectively. The results for the inhibition in assay [2] and in assay [3] were 8% and -4%, respectively. Also, the outcome in assay [5], in assay [6], in assay [7] and in assay [8] was inactive.

On to `CCC(C)C#Cc1c(C)nc(N)nc1N` (configuration not stated), for which the results for the growth inhibition in assay [1] and in assay [4] were -4% and 96% (active), respectively. Further, the inhibition in assay [2] is 53% (active); in assay [3], 3%. In addition, the result in assay [5], in assay [6], in assay [7] and in assay [8] was inactive.

`Fc1ccc(C=NNc2ccnc3ccc(C(F)(F)F)cc23)cc1`: the results for the growth inhibition in assay [1] and in assay [4] were 6% and 90% (active), respectively. Further, the inhibition was 22% in assay [2] and 4% in assay [3]. Also, the outcome in assay [5], in assay [6], in assay [7] and in assay [8] was inactive.

For `CC1(C)N=C(N)N=C(N)N1OCCCCCCOc1ccc(Cl)c2ccccc12`, the figures for the growth inhibition in assay [1] and in assay [4] were 94% (active) and 91% (active), respectively. Besides, the figures for the inhibition in assay [2] and in assay [3] were 62% (active) and 1%, respectively. The outcome in assay [5], in assay [6], in assay [7] and in assay [8] was inactive.

As for `COc1ccc2nccc(N(C)CC3(O)CCN(CC(O)c4ccc5c(c4)NC(=O)CS5)CC3)c2n1` (configuration not stated), the growth inhibition is -4% in assay [1] and 101% (active) in assay [4]. Moreover, the inhibition in assay [2] was 1%; in assay [3], -5%. Moreover, the result in assay [5], in assay [6], in assay [7] and in assay [8] was inactive.

On to `O=C(Nc1cccc(-c2nc3ccccc3[nH]2)c1)c1ccc(-c2cccc([N+](=O)[O-])c2)o1`, for which the growth inhibition in assay [1] is 28%; in assay [4], 93% (active). For the same molecule, the inhibition in assay [2] is 22%; in assay [3], -1%. For the same molecule, the outcome in assay [5], in assay [6], in assay [7] and in assay [8] was inactive.

Values taken from PubChem BioAssay.
